# Results from PubChem BioAssay (NCATS).
# Several values for one entry are separate records, joined by “and”; a condition that tells them apart may be missing. Identical values can stand only once. A number with no mark means an inactive call. Results filed as inconclusive are left out. Where a call stands in place of a potency, no number is given. Activity calls are given as the source filed them. Unless noted, the call rests on the fitted dose curve; in most records, active means well fitted curve in the direction sought with a large enough effect; inconclusive means small, poorly fitted or top-dose-only effect, or another doubt; inactive means no such curve, though single readings can be large; an effect the other way counts as inactive or inconclusive.
# Key:
# [1] = Cell Viability - BJ (AID 421; calls by dose curve;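 further: potency means the concentration at half of the fitted maximal effect; cells exposed to compound for 40 hours at 37 °C before readout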); conditions: BJ fibroblast viability, qHTS
# In short: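 Quantitative HTS: ATP depletion in BJ cells after 40 hr compound exposure in complete culture medium, detected with CellTiter-Glo; AC50 from standard Hill fits.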
# [2] = Cell Viability - Jurkat (AID 426;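 active means dose-dependent loss of cell ATP signal giving a full or clear fitted curve, ranked by lower potency value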;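 further: potency means the concentration at half of the fitted maximal effect; cells exposed to compound for 40 hours at 37 °C before ATP read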); conditions: qHTS
# In short: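 Seed 5000 Jurkat E6-1 cells/well; add compound; incubate 40 hr at 37 °C; add CellTiter-Glo; wait 20 min at room temperature; read luminescence. Fit concentration-response with Hill equation for AC50.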
# [3] = Cell Viability - Hek293 (AID 427;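 active means compounds whose dose-response curve shows a full or clear partial loss of cell viability, called from curve shape rather than a numeric limit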;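 further: potency means the concentration at half of the fitted maximal effect; cells exposed to compound for 40 hours at 37 °C before reading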); conditions: qHTS
# In short: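 AC50 values derive from Hill-modelled concentration-response of ATP-based luminescence, normalized between DMSO-only and 100 uM tamoxifen controls. Cells were exposed in complete culture medium for 40 hr at 37 °C before detection.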
# [4] = Cell Viability - HepG2 (AID 433; calls by dose curve;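 further: potency means the concentration at half of the fitted maximal effect; cells exposed to compound for 40 hours; potency for ATP loss meaning cytotoxicity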); conditions: qHTS
# In short: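 Cytotoxicity read as ATP loss (CellTiter-Glo luminescence) after 40 hr compound exposure of HepG2, 1500 cells/well, 37 °C. AC50 by Hill equation; 0% set by DMSO, 100% inhibition by 100 uM tamoxifen.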
# [5] = Cell Viability - SK-N-SH (AID 435; calls by dose curve; further: potency means the concentration at half of the fitted maximal effect); conditions: SK-N-SH neuroblastoma cell viability qHTS
# In short: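 qHTS cytotoxicity: CellTiter-Glo ATP luminescence after 40 h compound exposure of human neuroblastoma SK-N-SH cells at 37 °C. AC50 derived by Hill-equation fitting, with DMSO as basal and 100 uM tamoxifen as full inhibition.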
# [6] = Cell Viability - Renal Proximal Tubule (AID 545); conditions: renal proximal tubule cells viability; series mostly up to 91.7 µM;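 further: cells exposed to compound for 40 hours; nearly all actives have a fitted effect of over 40% in size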
# In short: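 Viability taken as intracellular ATP (CellTiter-Glo luminescence) after 40 hr, 37 °C compound treatment of primary proximal tubule cells from rat kidney, 1000 cells/well; Hill-equation fits of qHTS concentration-response data gave AC50.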
# [7] = Cellular Toxicity (caspase-3) MRC-5 (AID 659); conditions: MRC-5 cells, luminescence, normalized: DMSO 0%, 10 µM staurosporine 100%; series mostly up to 91.7 µM
# In short: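 Luminescence from caspase-cleaved aminoluciferin substrate (Caspase-Glo 3/7, 1 hr RT) reports caspase 3/7 activity in MRC-5 lung fibroblasts after 16 hr compound exposure. Normalized to DMSO basal and 10 uM staurosporine as 100%; AC50 from Hill fits.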
# [8] = Cellular Toxicity (caspase-3) N2a (AID 665); conditions: N2a cells, luminescence, normalized: DMSO 0%, 10 µM staurosporine 100%; series mostly up to 92.2 µM;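 further: compound exposure lasted 16 h at 37 °C before readout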
# In short: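 Plated mouse neuroblastoma N2a cells received titrated compounds for 16 h in complete medium. Caspase activity was then detected with a peptide-aminoluciferin luminescent reagent.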
# [9] = Cellular Toxicity (caspase-3) Renal Proximal Tubule (AID 667); conditions: renal proximal tubule cells; series mostly up to 91.7 µM;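 further: cells exposed to compound for 16 hours at 37 °C before detection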
# In short: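 Caspase 3/7 activation measured by luminescent aminoluciferin release in primary rat proximal tubule cells after 16 hr compound exposure at 37 °C. AC50 from Hill-fitted concentration-response, scaled between DMSO and 10 uM staurosporine.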
# [10] = MultiTox-Fluor Cytotoxicity Assay - LYMP1-002 - Live Cells (AID 955); conditions: LYMP1-002 lymphoblastoid live-cell protease fluorescence viability; series mostly up to 46.1 µM
# In short: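 Cytotoxicity in the human lymphoblastoid line LYMP1-002 is measured as loss of live-cell protease activity after 16 h treatment in complete culture medium. AC50 is derived from Hill-equation fits of qHTS concentration-response data.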
# [11] = MultiTox-Fluor Cytotoxicity Assay - LYMP1-003 - Live Cells (AID 962); conditions: LYMP1-003 lymphoblastoid cells, MultiTox-Fluor live-cell protease fluorescence; series mostly up to 92.2 µM;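 further: cytotoxic hits lower the live-cell protease signal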
# In short: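 Cells plated at 2500 per well and incubated 5 hr; compounds added and incubated 16 hr at 37 C; MultiTox-Fluor reagent added for 60 min at room temperature; fluorescence of liberated AFC measured at 405/510 nm.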
# [12] = Cell Viability - LYMP1-003 - Assay at 24 hr (AID 963); conditions: LYMP1-003 lymphoblastoid cell viability; series mostly up to 92.2 µM
# In short: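 Acute toxicity in LYMP1-003 lymphoblastoid cells: 24 hr compound treatment at 37 C, ATP measured with CellTiter-Glo after 30 min at room temperature. AC50 derived by fitting the Hill equation to qHTS titrations.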
# [13] = Cell Viability - LYMP2-021 (AID 974); conditions: LYMP2-021 lymphoblastoid cells viability; series mostly up to 92.2 µM;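 further: compound exposure lasts 24 hours at 37 °C; nearly all actives have a fitted effect of over 55% in size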; further: potency means the concentration at half of the fitted maximal effect
# In short: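 Concentration-response cytotoxicity in a human lymphoblastoid line: 24 hr treatment at 37 C in complete culture medium, tetraoctylammonium bromide as positive control, luminescent ATP quantitation as viability measure.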
# [14] = Cell Viability - LYMP2-007 (AID 979); conditions: LYMP2-007 lymphoblastoid cell viability; series mostly up to 92.2 µM;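 further: cells exposed to compound for 24 h before reading; nearly all actives have a fitted effect of over 60% in size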; further: potency means the concentration at half of the fitted maximal effect
# In short: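 Acute toxicity is scored as a concentration-dependent fall in intracellular ATP in human lymphoblastoid cells treated 24 hr at 37 C, measured by luciferase luminescence; Hill-equation modelling yields AC50.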
# [15] = Cell Viability - LYMP2-016 (AID 984); conditions: LYMP2-016 lymphoblastoid cell viability, qHTS; series mostly up to 92.2 µM;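 further: cells exposed to compound for 24 hours at 37 °C; nearly all actives have a fitted effect of over 55% in size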; further: potency means the concentration at half of the fitted maximal effect
# In short: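 Cytotoxicity was scored by luminescent ATP content (CellTiter-Glo) after 24 h compound exposure at 37 C of a human lymphoblastoid line at 2500 cells/well. Concentration-response data were fitted to the Hill equation for AC50.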
# [16] = Cell Viability - LYMP2-018 (AID 985); conditions: LYMP2-018 lymphoblastoid cells, viability (qHTS); series mostly up to 92.2 µM;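 further: compound exposure lasted 24 hr at 37 °C; nearly all actives have a fitted effect of over 50% in size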; further: potency means the concentration at half of the fitted maximal effect
# In short: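 Acute cytotoxicity is scored as a concentration-dependent drop in intracellular ATP after 24 hr exposure of the lymphoblastoid line in complete culture medium, measured by luciferase luminescence. Potency is expressed as AC50 from Hill modelling.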
# [17] = Cell Viability - LYMP2-020 (AID 986); conditions: series mostly up to 92.2 µM; further: nearly all actives have a fitted effect of over 55% in size; further: potency means the concentration at half of the fitted maximal effect
# In short: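 Acute cytotoxicity in a human lymphoblastoid line is scored as a concentration-dependent fall in cellular ATP after 24 hr at 37 C in complete medium. The positive control is tetraoctylammonium bromide, and potency is given as Hill-fit AC50.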
# [18] = qHTS Assay for Identification of Small Molecule Inducers of Hypoxia Response (AID 2120; active means well fitted curve in the direction sought with a large enough effect in the signal ratio, with a control signal flat, not every such curve was filed as active; the % refers to the signal ratio); conditions: hypoxia response reporter cells, beta-lactamase ratio readout; series mostly up to 104 µM
# In short: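 Induction of beta-lactamase reporter activity was measured in CellSensor HRE-bla ME-180 cells after 17 h compound treatment at 37 degrees C, using CCF4 substrate and the 460nm/530nm emission ratio to derive AC50 values.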
# [19] = qHTS assay for small molecule agonists of the antioxidant response element (ARE) signaling pathway measured by Nrf2-dependant transcriptional activity - cell viability counter screen (AID 720653; active means well fitted curve in the direction sought with a large enough effect in the repeat runs; an effect the other way counts as inactive or inconclusive); conditions: ARE-bla HepG2 viability, CellTiter-Glo ATP luminescence, 16 h; hits give low values
# In short: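 ARE-bla HepG2 cells (2,000/well) rested 5 hrs at 37C/5% CO2, then exposed to compounds in DMSO for 16 hrs. Viability was read in the same wells as intracellular ATP by luminescence, 30 min at room temperature after reagent addition.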
# [20] = qHTS assay for cell viability of HEK293 cells (AID 743288); conditions: ATP luminescence (CellTiter-Glo), 18 h, hits give low values; further: nearly all actives have a fitted effect of over 50% in size
# In short: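 Total intracellular ATP, measured with a luciferase-coupled reagent, indicates the number of viable HEK293 cells. Exposure to test chemicals lasts 18 h at 37 C in 1,536-well format at 2,000 cells/well.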
Structure (SMILES),Potency [1] [µM],Potency [2] [µM],Potency [3] [µM],Potency [4] [µM],Potency [5] [µM],outcome [6],outcome [7],outcome [8],outcome [9],outcome [10],outcome [11],outcome [12],Potency [13],Potency [14],Potency [15],Potency [16],Potency [17],Potency [18],max response [19],max response [20]
CCOC(=O)CC(SP(=O)(OC)OC)C(=O)OCC (centres undefined),> 92,> 92,> 92,> 92,> 92,inactive,inactive,inactive,inactive,inactive,inactive,inactive,inactive,inactive,inactive,inactive,inactive,inactive,0.403% and 18.9%,-12.5% and -3.42%
O=[N+]([O-])c1cc(Cl)c(Cl)cc1Cl,> 92,> 92,> 92,> 92,> 92,inactive,inactive,inactive,inactive,inactive,inactive,inactive,inactive,inactive,inactive,inactive,inactive,inactive,-7.17%,-3.86%
OC[P+](CO)(CO)CO,> 92,31.3,> 92,> 92,> 92,inactive,inactive,inactive,inactive,inactive,inactive,inactive,12.6 µM (active),15.8 µM (active),20 µM (active),7.94 µM (active),12.6 µM (active),inactive,-17.6% and -11.9%,-13.3%
O=C(O)c1cccc(Cl)c1,> 92,> 92,> 92,> 92,> 92,inactive,inactive,inactive,inactive,inactive,inactive,inactive,inactive,inactive,inactive,inactive,inactive,inactive,-8.47%,-0.932%
CCCCCC[N+](=O)[O-],> 92,> 92,> 92,> 92,> 92,inactive,inactive,inactive,inactive,inactive,inactive,inactive,inactive,inactive,inactive,inactive,inactive,inactive,8%,7.41%
ClC(Cl)Br,> 92,> 92,> 92,> 92,> 92,inactive,inactive,inactive,inactive,inactive,inactive,inactive,inactive,inactive,inactive,inactive,inactive,inactive,9.16%,7.42%
Oc1ccc(Cl)c(Cl)c1Cl,> 92,> 92,> 92,> 92,> 92,inactive,inactive,inactive,inactive,inactive,inactive,inactive,inactive,inactive,inactive,inactive,inactive,inactive,13.8%,-4.77%
Nc1ccc(-c2ccc(N)cc2)cc1,> 92,> 92,> 92,> 92,> 92,inactive,inactive,inactive,inactive,inactive,inactive,inactive,inactive,inactive,inactive,inactive,inactive,inactive,-3.71%,2.98%
O=C(Cl)c1ccccc1F,> 92,> 92,> 92,> 92,> 92,inactive,inactive,inactive,inactive,inactive,inactive,inactive,inactive,inactive,inactive,inactive,inactive,inactive,6.36%,-8.76%
N#C/C(N)=C(/N)C#N,> 92,> 92,> 92,> 92,> 92,inactive,inactive,inactive,inactive,inactive,inactive,inactive,inactive,inactive,inactive,inactive,inactive,inactive,-10.7%,-0.0232%
Cc1cnc[nH]1,> 92,> 92,> 92,> 92,> 92,inactive,inactive,inactive,inactive,inactive,inactive,inactive,inactive,inactive,inactive,inactive,inactive,inactive,-3.19%,-9.96%
CCCCC#N,> 92,> 92,> 92,> 92,> 92,inactive,inactive,inactive,inactive,inactive,inactive,inactive,inactive,inactive,inactive,inactive,inactive,inactive,-5.38%,2.15%
O=Cc1ccc(Cl)cc1Cl,> 92,> 92,> 92,> 92,> 92,inactive,inactive,inactive,inactive,inactive,inactive,inactive,inactive,inactive,inactive,inactive,inactive,inactive,1.04%,-8.13%
CC(C)OS(C)(=O)=O,> 92,> 92,> 92,> 92,,inactive,inactive,inactive,inactive,inactive,inactive,inactive,inactive,inactive,inactive,inactive,inactive,inactive,-6.13%,-1.94%
c1ccc2c(c1)CCNC2,> 92,> 92,> 92,> 92,> 92,inactive,inactive,inactive,inactive,inactive,inactive,inactive,inactive,inactive,inactive,inactive,inactive,inactive,5.02%,1.81%
O=[N+]([O-])c1ccc2c3c(cccc13)CC2,> 92,> 92,> 92,> 92,> 92,inactive,inactive,inactive,inactive,inactive,inactive,inactive,inactive,inactive,inactive,inactive,inactive,inactive,3.04% and 5.87%,-14% and -2.65%
Nc1ccc(Cl)c(Cl)c1,> 92,> 92,> 92,> 92,> 92,inactive,inactive,inactive,inactive,inactive,inactive,inactive,inactive,inactive,inactive,inactive,inactive,inactive,-17.9%,-1.26%
CCSC(=O)N1CCCCCC1,> 92,> 92,> 92,> 92,> 92,inactive,inactive,inactive,inactive,inactive,inactive,inactive,inactive,inactive,inactive,inactive,inactive,inactive,-5.76% and -1.37%,2.92% and -12.6%
[O-][Cl+]O,> 92,> 92,> 92,> 92,> 92,inactive,inactive,inactive,inactive,inactive,inactive,inactive,inactive,inactive,inactive,inactive,inactive,inactive,3.42%,-2.54%
CCOP(=S)(OCC)Oc1nc(Cl)c(Cl)cc1Cl,> 92,> 92,> 92,> 92,> 92,inactive,inactive,inactive,inactive,inactive,inactive,inactive,inactive,inactive,inactive,inactive,inactive,inactive,0.0448% [middle of 4 runs],-7.97% [middle of 4 runs]
O=P(OCCCl)(OCCCl)OCCCl,> 92,> 92,> 92,> 92,> 92,inactive,inactive,inactive,inactive,inactive,inactive,inactive,inactive,inactive,inactive,inactive,inactive,inactive,4.31%,-2.52%
